About 2,000 (36%) of roughly 5,500 compounds were called active. About 18% were inconclusive and are not listed. Cut-off read from the data, not from the text of the source: active = normalized growth mostly below about 0.91 (no sharp cut-off); inconclusive = no clear call, values can overlap the other calls; inactive = mostly above about 0.92. This is one part of the list.
Experiment: chemical genetic growth profiling, strain panel (AID 1159580);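 note: tested at 20 µM; growth read once vehicle control cultures reached saturation at 30 °C; 1 = growth at the plate median or of vehicle wells; lower values mean less growth of the strain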
Conditions: growth OD
[1] = S. cerevisiae deletion strains, locus YHR030C, strain SLT2, stronger effect = lower value

Measured: normalized growth

Cc1noc(C)c1C(=O)N1CCOCC1
inactive: S. cerevisiae deletion strains, locus YAL013W, strain DEP1, stronger effect = lower value 1 | S. cerevisiae deletion strains, locus YBR229C, strain ROT2, stronger effect = lower value 0.998 | S. cerevisiae deletion strains, locus YDL101C, strain DUN1, stronger effect = lower value 1 | S. cerevisiae deletion strains, locus YDR150W, strain NUM1, stronger effect = lower value 0.971 | S. cerevisiae deletion strains, locus YEL061C, strain CIN8, stronger effect = lower value 1.01 | S. cerevisiae deletion strains, locus YGR078C, strain PAC10, stronger effect = lower value 1 | [1] 1.07 | S. cerevisiae deletion strains, locus YHR087W, strain rtc3, stronger effect = lower value 1 | S. cerevisiae deletion strains, locus YJR043C, strain POL32, stronger effect = lower value 1 | S. cerevisiae deletion strains, locus YJR075W, strain HOC1, stronger effect = lower value 1 | S. cerevisiae deletion strains, locus YLR039C, strain RIC1, stronger effect = lower value 1.03 | S. cerevisiae deletion strains, locus YLR058C, strain SHM2 (second series), stronger effect = lower value 1 | S. cerevisiae deletion strains, locus YLR085C, strain ARP6, stronger effect = lower value 1.04 | S. cerevisiae deletion strains, locus YLR262C, strain YPT6, stronger effect = lower value 1.01 | S. cerevisiae deletion strains, locus YML094W, strain GIM5, stronger effect = lower value 1.02 | S. cerevisiae deletion strains, locus YMR219W, strain ESC1, stronger effect = lower value 0.993 | S. cerevisiae deletion strains, locus YMR263W, strain SAP30, stronger effect = lower value 0.982 | S. cerevisiae deletion strains, locus YNL153C, strain GIM3, stronger effect = lower value 0.996 | S. cerevisiae deletion strains, locus YNL298W, strain CLA4 (second series), stronger effect = lower value 1.02 | S. cerevisiae deletion strains, locus YNL322C, strain KRE1, stronger effect = lower value 0.995 | S. cerevisiae deletion strains, locus YNR030W, strain Alg12, stronger effect = lower value 1.02 | S. cerevisiae deletion strains, locus YPL055C, strain LGE1, stronger effect = lower value 1 | S. cerevisiae deletion strains, locus YPL241C, strain CIN2, stronger effect = lower value 1.06 | S. cerevisiae deletion strains, locus YPR135W, strain CTF4, stronger effect = lower value 1.02 | S. cerevisiae strains, strain wild type, stronger effect = lower value 1.01

O=Cc1ccccc1O[C@@H]1O[C@H](CO)[C@H](O)[C@@H](O)[C@H]1O
inactive: [1] 1.06 | S. cerevisiae deletion strains, locus YHR079C, strain IRE1, stronger effect = lower value 1.06 | S. cerevisiae deletion strains, locus YJL095W, strain BCK1, stronger effect = lower value 0.996 | S. cerevisiae deletion strains, locus YJR066W, strain TOR1, stronger effect = lower value 0.99 | S. cerevisiae deletion strains, locus YLR113W, strain HOG1, stronger effect = lower value 1.03 | S. cerevisiae deletion strains, locus YNL183C, strain NPR1, stronger effect = lower value 0.992 | S. cerevisiae deletion strains, locus YOR231W, strain MKK1, stronger effect = lower value 1.06 | S. cerevisiae deletion strains, locus YPL256C, strain CLN2, stronger effect = lower value 1.06
